Results filed as inconclusive are left out. Unmarked numbers belong to inactive results. Calls of active or inactive are those of the source. Calls follow the shape of the dose curve; as a rule, active = well fitted inhibition curve with a large enough effect; inconclusive = small, poorly fitted or top-dose-only effect; inactive = flat fitted curve, though single readings scatter.
Biological target: Calcium and integrin-binding protein 1 (Homo sapiens) (UniProt Q99828)
Assay: Primary qHTS for Identification of Calcium Integrin Binding Protein 1 (CIB1) Competitor (AID 1508620);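 also: GST tagged CIB1 binding a fluorescein labelled alphaIIb integrin peptide tracer; top concentration of the series differs between compounds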
Conditions: CIB1-GST / FITC-alphaIIb peptide fluorescence polarization; series mostly up to 114 µM; activity change, negative = inhibition: at the top concentration
How it was run: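 CIB1-GST (1 uM final) and compound incubated 15 min at room temperature before adding FITC-alphaIIb peptide tracer (100 nM final). Competition for binding read by fluorescence polarization (ex 480, em 540) after another 15 min at room temperature.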
% is scaled to controls: 0 for no effect and ±100 for the full control effect.

Calcium and integrin-binding protein 1 (Homo sapiens), sequence (Q99828 whole entry, looked up): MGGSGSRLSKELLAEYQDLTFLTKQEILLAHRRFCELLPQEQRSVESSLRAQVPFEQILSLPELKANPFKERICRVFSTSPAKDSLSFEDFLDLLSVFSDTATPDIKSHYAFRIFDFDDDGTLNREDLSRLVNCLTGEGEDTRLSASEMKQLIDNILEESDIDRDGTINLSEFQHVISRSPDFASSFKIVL

SMILES	activity change, negative = inhibition [%]	Potency
COc1ccc(C2=Nn3c(nnc3-c3cccc(OC)c3)SC2)cc1	2.19	–
O=C(OCC#CCSc1nnc(-c2cccc3ncccc23)o1)c1ccc(F)cc1	4.08	–
O=[S+]([O-])(c1c(F)cccc1F)N1CCN([S+](=O)([O-])c2c(F)c(F)c(F)c(F)c2F)CC1	10.4	–
N#Cc1ccc(S(=O)(=O)N2CCN(S(=O)(=O)c3ccc4c(c3)OCCO4)CC2)cc1	-2.97	–
O=S(=O)(Nc1cccc2cccnc12)c1ccc2ccccc2c1	-3.92	–
CCOc1ccc(CCNC(=O)CN(C)C)cc1OCC	0.894	–
Cc1ccc2nc3sc(C(=O)N4CCN(C5CCN(C)CC5)CC4)cc3cc2c1	-0.0408	–
COc1ccc(/C=C(\C)C2Nc3cccc4cccc(c34)N2)cc1	-19	–
Cc1cc2c(s1)c1cnn(Cc3c(F)cccc3Cl)c(=O)c1n2C	-0.0531	–
Cc1ccc(NS(=O)(=O)c2cc3c(cc2N2CCCC2)NC(=O)CC3)cc1C	-9.69	–
Cc1cc(N[S+](=O)([O-])c2ccc(NC(=O)Cc3ccc(F)c(C)c3)cc2)no1	-12.6	–
O=S(=O)(c1ccc(F)cc1)N1CCN(S(=O)(=O)c2ccc3c(c2)OCCO3)CC1	4.69	–
O=C(OCC#CCSc1nnc(-c2cccc3ccccc23)o1)c1cnc[nH]1	-5.48	–
Cc1ccc(NC(=O)CN2C(=O)N/C(=C\c3ccco3)C2=O)cc1	-21.6	–
FC(F)(F)c1cccc(-c2nc(NCc3ccc(-c4cccnc4)cc3)c3ccccc3n2)c1	5.81	–
O=C(Cc1nnc(CNC(=O)c2ccccc2)s1)Nc1ccc(C(F)(F)F)cc1Cl	-0.0839	–
COc1cccc(-c2csc3ncnc(Sc4nnnn4C)c23)c1	5.53	–
NC(=O)C1CCN(c2ncc(-c3cccc(F)c3)s2)CC1	-1.28	–
O=C(Nc1nnc(-c2ccncc2)s1)Nc1ccc(Cl)cc1Cl	6.31	–
CC(C)(C)N[S+](=O)([O-])c1cccc(-c2nnc(SCc3ccc(C(=O)O)cc3)n2-c2ccc(F)cc2)c1	1.44	–

SMILES	activity change, negative = inhibition [%]	Potency
O=C(Nc1ccc(Cl)nc1)Nc1nnc(-c2ccncc2)s1	3.56	–
Oc1cccc2cc(-c3ccccc3)cnc12	-6.33	–
Fc1cc(Nc2nc(-c3ccncc3)nc3ccccc23)ccc1-c1ccnc(C(F)(F)F)c1	8.08	–
COc1ccc(NC(=O)c2ccc(-c3nc4ccccc4[nH]3)cc2)cc1OC	6.3	–
CC(C)c1ccccc1-c1nc(NCc2ccc(-c3cccnc3)cc2)c2occc2n1	-0.709	–
O=C(Nc1ccc(-c2cccnc2)nc1)c1cccs1	4.93	–
O=S(=O)(NCC1CCC(NS(=O)(=O)c2c(F)cccc2F)CC1)c1ccc2c(c1)OCCO2 (centres undefined)	7.67	–
CCc1ccc2oc(=O)cc(CN3CCN(c4ccccc4F)CC3)c2c1	1.55	–
C#CCOc1ccc(C(C)=O)cc1-c1nnc2n1N=C(c1ccc(OC)c(OC)c1)CS2	1.77	–
S=C(Nc1cc(Cl)ccn1)N1CCN(c2ccc(Cl)c(Cl)c2)CC1	-4.14	–
Cc1ccc(OCCn2c(CCNC(=O)Cc3cccc(F)c3)nc3ccccc32)cc1	6.44	–
Cc1ccc(OCCn2c(CCNC(=O)c3ccco3)nc3ccccc32)cc1	3.39	–
c1nc(NCCc2cnc[nH]2)c2cc(-c3ccc4c(c3)OCO4)ccc2n1	–	inactive
Cc1sc(NC(=O)Cc2ccc3c(c2)OCO3)nc1-c1ccc2c(c1)CCN2C(=O)C1CCCCC1	3.84	–
O=C1Nc2cc(Cl)ccc2/C1=C\c1cc(Cl)c(O)c(Cl)c1	15.5	–
Cc1cc(C)nc(NC(=S)N2CCN(c3ccc(F)cc3F)CC2)c1	–	inactive
COc1ccc(C2=Nn3c(nnc3-c3ccc(OC)c(OC)c3)SC2)cc1OC	1.49	–
CC(=O)Nc1cccc(OCc2cccc(C3Nc4ccccc4C(=O)N3Cc3ccco3)c2)c1 (centres undefined)	-2.25	–
COc1cc2nc(N3CCN(C)CC3)nc(NCCN(C)C)c2cc1OC	2.98	–
